Compound activity from PubChem.
An excerpt weighted towards active compounds, which were near 3.2% of everything screened.
FBA Mtb inh – Mtb fructose-bisphosphate aldolase inhibition; purified M. tuberculosis FBA, fluorescence read-out; inhibition, % at 1 µM; AID 588726; 2.3% of 360,000 active; P9WQA3; in the data active = inhibition above about 27%
PriA SSB inh – blocks PriA binding to SSB C-terminal tail; AlphaScreen SSBct-PriA binding, biotinylated peptide; inhibition, % at 33 µM; 0.6% of 430,000 active; in the data active = inhibition mostly above about 37%, no sharp cut-off; inactive = mostly below about 20%
Mtb betalactam – beta-lactam sensitization of Mtb H37Rv | M. tuberculosis H37Rv growth with meropenem, percent inhibition | AID 434955 | 0.27% of 330,000 active | inhibition, % at 25 µM; call rule not given here;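 also: growth measured after seven days incubation then overnight dye step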
Rv3671c inh – inhibits the M. tuberculosis serine protease Rv3671c | P9WHR9 | AID 2606 | inhibition, % at 5.96 µM | 0.048% of 320,000 active; in the data active = inhibition above about 38%;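 also: extracellular domain of Rv3671c used as enzyme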
GDH-TPI counter – GDH-TPI coupled enzyme inhibition counter-screen | GDH-TPI coupled enzyme counterscreen, NADH absorbance | AID 588335 | 1.2% of 360,000 active | inhibition, % at 4.8 µM; in the data active = inhibition above about 30%
Mtb UGM inh – inhibitors of M. tuberculosis UDP-galactopyranose mutase | inhibition, % at 10 µM | purified UGM, fluorescence polarization probe displacement | 0.06% of 320,000 active | P9WIQ1; in the data active = inhibition above about 10%, passing the limit was not always enough
Target sequence (P9WIQ1 whole entry, looked up): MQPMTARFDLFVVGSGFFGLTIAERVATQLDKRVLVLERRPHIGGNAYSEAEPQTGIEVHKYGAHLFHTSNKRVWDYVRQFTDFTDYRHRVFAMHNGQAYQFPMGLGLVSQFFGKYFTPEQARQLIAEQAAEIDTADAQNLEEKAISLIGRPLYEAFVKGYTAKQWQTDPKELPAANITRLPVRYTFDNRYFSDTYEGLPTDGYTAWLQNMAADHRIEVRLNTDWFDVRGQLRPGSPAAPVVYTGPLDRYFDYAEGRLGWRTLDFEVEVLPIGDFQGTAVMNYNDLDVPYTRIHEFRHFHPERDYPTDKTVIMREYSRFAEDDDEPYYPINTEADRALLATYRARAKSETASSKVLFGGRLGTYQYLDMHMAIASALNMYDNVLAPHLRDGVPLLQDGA
Of the large screens only hits and unclear results are named; the others gave an inactive call; ! = a repeat was not active.

O=C(Nc1nnc(S(=O)(=O)N2CCOCC2)s1)c1ccccc1	none
CCCCn1nc(-c2ccccc2)c2nc3ccccc3nc21	Mtb UGM inh 29.2 (no result: FBA Mtb inh, PriA SSB inh, GDH-TPI counter)
CC(C)c1cc(C(=O)NN=Cc2ccoc2)c(O)c(C(C)C)c1	none (no result: FBA Mtb inh, Mtb betalactam, Rv3671c inh, GDH-TPI counter, Mtb UGM inh)
Cc1ccc(S(=O)(=O)c2cc3ccccc3oc2=O)cc1	none
Cn1ccnc1SCc1cc(=O)c(OC(=O)c2ccc(-c3ccccc3)cc2)co1	none (no result: FBA Mtb inh, Mtb betalactam, Rv3671c inh, GDH-TPI counter, Mtb UGM inh)
CCN(CC)CCN(C(=O)c1ccc(C(=O)c2ccccc2)cc1)c1nc2c(OC)cccc2s1	PriA SSB inh 37!
CCOc1ncc(NS(=O)(=O)c2ccc(OC(F)(F)F)cc2)c(N(C)C)n1	none (no result: FBA Mtb inh, Mtb betalactam, Rv3671c inh, GDH-TPI counter, Mtb UGM inh)
Fc1ccc(/C=N\n2cnnc2)cc1	none (no result: FBA Mtb inh, Mtb betalactam, Rv3671c inh, GDH-TPI counter, Mtb UGM inh)
COc1cc(Nc2ccc(NC(=O)Nc3ccccc3Cl)cc2)nc(C)n1	none (no result: FBA Mtb inh, Mtb betalactam, Rv3671c inh, GDH-TPI counter, Mtb UGM inh)
CC(C)CNC(=O)/C(C#N)=C1\N=C(NC(=O)c2ccco2)c2ccccc21	none
COc1cc(OC)c2c(-c3ccccc3)cc(=O)oc2c1C(CCN1CCCC(C)C1)c1ccc(N(C)C)cc1 (centres undefined)	PriA SSB inh 97
O=C(Nc1ccc(F)c(C(F)(F)F)c1)c1cccn(Cc2ccccc2Cl)c1=O	none (no result: FBA Mtb inh, Mtb betalactam, Rv3671c inh, GDH-TPI counter, Mtb UGM inh)
CCOC(=O)N1CCC(Nc2nc3ccccc3nc2NS(=O)(=O)c2ccc(Cl)cc2)CC1	GDH-TPI counter 41.7
CCOC(=O)C1=C(C)N=c2s/c(=C/c3ccc(OC)c(OC)c3)c(=O)n2C1c1ccco1 (centres undefined)	none (no result: FBA Mtb inh, Mtb betalactam, Rv3671c inh, GDH-TPI counter, Mtb UGM inh)
COC(=O)c1ccc(NC(=O)CSc2ccc3nnc(-c4ccccn4)n3n2)cc1	none (no result: FBA Mtb inh, Mtb betalactam, Rv3671c inh, GDH-TPI counter, Mtb UGM inh)
O=C(c1ccno1)N1CCSC(c2ccccc2Cl)CC1 (centres undefined)	none (no result: FBA Mtb inh, Mtb betalactam, Rv3671c inh, GDH-TPI counter, Mtb UGM inh)
Cc1ccccc1NCC(=O)N=Nc1c(O)[nH]c2ccc([N+](=O)[O-])cc12	GDH-TPI counter 36.2
O=[N+]([O-])c1cccc(C2CC(c3ccccc3)=NN2c2ccccc2)c1 (centres undefined)	none
Cc1c(C=NNC(N)=O)c2ccccn2c1C(=O)c1ccc(F)cc1	none (no result: FBA Mtb inh, Mtb betalactam, Rv3671c inh, GDH-TPI counter, Mtb UGM inh)
COCCNc1oc(-c2ccc(Cl)cc2)nc1C#N	FBA Mtb inh active, GDH-TPI counter 37 (no result: Mtb betalactam, Rv3671c inh, Mtb UGM inh)
O=C(CSc1n[nH]c(-c2ccccn2)n1)Nc1cccc(Cl)c1	PriA SSB inh 88
O=C(CCc1ccc(Oc2cc([N+](=O)[O-])cc([N+](=O)[O-])c2)cc1)N1CCCCC1	PriA SSB inh 45
N=C1c2c(cc(=O)n3c2[nH]c2ccccc23)CN1CCN1CCOCC1	FBA Mtb inh active
CC(C)N1CC=C2C(C#N)=C(N)C(C#N)(C#N)C(c3ccccc3)C2C1 (centres undefined)	FBA Mtb inh active
O=C(COC(=O)c1cccc(O)c1)Nc1nnc(-c2ccccc2)o1	PriA SSB inh 43
O=C(Nc1ccc2c(c1)OCO2)c1ccc(N2CCCC2)c([N+](=O)[O-])c1	PriA SSB inh 39.0
Cc1cc(NC(=O)c2ccc3c(c2)OCCO3)n(C(C)C)n1	none (no result: FBA Mtb inh, Mtb betalactam, Rv3671c inh, GDH-TPI counter, Mtb UGM inh)
Cc1ccc(S(=O)(=O)CCC(=O)c2ccc(O)cc2O)cc1	GDH-TPI counter 43
C=CCn1c(O)c(N=NC(=S)Nc2ccc(OC)cc2)c2ccccc21	none
CCn1cc(/C=C(\NC(=O)c2cc(OC)c(OC)c(OC)c2)C(=O)N2CCOCC2)c2ccccc21	GDH-TPI counter 31 (no result: PriA SSB inh, Mtb betalactam, Rv3671c inh, Mtb UGM inh)
CC(O)(CNC(=O)C(=O)NCCC1=CCCCC1)c1ccc(-c2ccccc2)cc1 (centres undefined)	none (no result: FBA Mtb inh, Mtb betalactam, Rv3671c inh, GDH-TPI counter, Mtb UGM inh)
CCOc1ccccc1NC(=O)c1cc(C(=O)c2cc(Br)ccc2O)coc1=N	GDH-TPI counter 31.1
Cn1c(NC(=O)c2ccccc2F)c(-c2cccs2)c(=O)c2ccccc21	GDH-TPI counter 42.9
COc1ccc(C2=NN(c3ccc(C=O)cc3)C(c3ccccc3)C2)cc1 (centres undefined)	none (no result: FBA Mtb inh, GDH-TPI counter)
CNc1nc(NN)nc(Nc2ccccc2)n1	PriA SSB inh 105
CCOc1ccc(CC(=O)Nc2nn(C)c3c2[C@@H](C)CC(=O)N3)cc1	none (no result: FBA Mtb inh, Mtb betalactam, Rv3671c inh, GDH-TPI counter, Mtb UGM inh)
CCCCCCCOC(=O)c1c(C)oc2c1cc(NS(=O)(=O)c1ccc3c4c(cccc14)C(=O)N3)c1ccccc12	none (no result: FBA Mtb inh, Mtb betalactam, Rv3671c inh, GDH-TPI counter, Mtb UGM inh)
CC(NC(=O)CNC(=O)c1cccc(Cl)c1)c1ccccc1 (centres undefined)	PriA SSB inh 66
Cc1cc(F)ccc1S(=O)(=O)NCC[C@H](O)c1ccccc1	none (no result: FBA Mtb inh, Mtb betalactam, Rv3671c inh, GDH-TPI counter, Mtb UGM inh)
Cc1nnc(NC(=O)CSc2nnc(Cc3cccn3C)n2-c2cccc(C)c2C)s1	none (no result: FBA Mtb inh, PriA SSB inh, GDH-TPI counter)
COc1cc(OC)c2c(-c3ccccc3)cc(=O)oc2c1C(CC(=O)N1CCOCC1)c1ccc(N(C)C)cc1 (centres undefined)	PriA SSB inh 42
O=C(c1cccn2c(=O)c3ccccc3nc12)N1CCC2(CC1)OCCO2	none
COc1ccccc1-c1oc2ccccc2c1C#CC1(O)CCCCC1	none
CCOc1ccc2nc(N(CCCN(C)C)C(=O)c3ccc(S(=O)(=O)N4CCCC4)cc3)sc2c1	none
O=[N+]([O-])c1ccc(-[n+]2nc(-c3ccccc3)nn2-c2ccc(I)cc2)cc1	PriA SSB inh 155 (no result: FBA Mtb inh, Mtb betalactam, Rv3671c inh, GDH-TPI counter, Mtb UGM inh)
